Laboratory results as given in PubChem BioAssay (NCATS).
Inconclusive results are not listed. Where a call stands in place of a potency, no number is given. Active and inactive are the calls of the source. Calls follow the shape of the dose curve; as a rule, active = well fitted activation curve with a large enough effect; inconclusive = small, poorly fitted or top-dose-only effect; inactive = flat fitted curve, though single readings scatter.

assay: qHTS for Activators of Parkin Expression: LOPAC Validation Assay (NLuc Reporter) (AID 720572); settings: Parkin promoter NanoLuc reporter cells, luminescence; series mostly up to 46.1 µM
Method in brief: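 NLuc signal, read 10 min after reagent and following a prior FLuc read, is normalized to DMSO (0) and positive controls (100%). Cells: neuronal Parkin-promoter coincidence reporter line; compounds tested 7-point, 24 h, 37 C, 5% CO2.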
Potency is read from the fitted curve at half-maximal effect.

For `OCCN1CCN(CCCN2c3ccccc3Sc3ccc(Cl)cc32)CC1`, which Potency is on record?
Its Potency is “inactive”.

For `CSc1ccc2c(c1)C(N1CCN(C)CC1)Cc1ccccc1S2` (stereo unspecified), which Potency is on record?
Its Potency is “inactive”.

With `C=Cc1c(C)c2cc3[nH]c(cc4nc(cc5nc(cc1[nH]2)C(C)=C5CCC(=O)O)C(CCC(=O)O)=C4C)c(C)c3C=C` as the molecule, how does the Potency read?
Its Potency is “inactive”.

With `CC(C)NC[C@H](O)c1ccc(O)c(O)c1` as the molecule, how does the Potency read?
The Potency was “inactive”.

For `CC(C)C(=O)c1c(C(C)C)nn2ccccc12`, which Potency is on record?
Its Potency is “inactive”.

For `CC(C(O)c1ccc(O)cc1)N1CCC(Cc2ccccc2)CC1` (stereo unspecified), which Potency is on record?
The Potency was “inactive”.

For `CC1=C(CC(=O)O)c2cc(F)ccc2/C1=C\c1ccc(S(C)(=O)=O)cc1`, which Potency is on record?
The Potency was “inactive”.

For `CNCC(O)c1ccc(O)c(O)c1` (stereo unspecified), which Potency is on record?
The Potency was “inactive”.

With `CC(C)(C)[C@]1(O)CCN2C[C@H]3c4ccccc4CCc4cccc(c43)[C@@H]2C1` as the molecule, how does the Potency read?
The Potency was “inactive”.

For `CC(C)(C)c1onc(OCP(=O)(O)O)c1CC(N)C(=O)O` (stereo unspecified), which Potency is on record?
Its Potency is “inactive”.

Which Potency does the source give for `OCc1cc(C(O)CNCCCCCCOCCCCc2ccccc2)ccc1O` (stereo unspecified) here?
The Potency was “inactive”.

With `CC(C)(C(=O)O)c1ccc(C(O)CCCN2CCC(C(O)(c3ccccc3)c3ccccc3)CC2)cc1` (stereo unspecified) as the molecule, how does the Potency read?
The Potency was “inactive”.

With `CCN(CC)CCOC(=O)C1(C2CCCCC2)CCCCC1` as the molecule, how does the Potency read?
The Potency was “inactive”.

Which Potency does the source give for `CCN(CC)CCCC(C)Nc1c2ccc(Cl)cc2nc2ccc(OC)cc12` (stereo unspecified) here?
Its Potency is “inactive”.

For `CCCn1cnc2c1c(=O)n(CCCCC(C)=O)c(=O)n2C`, which Potency is on record?
The Potency was “inactive”.

Which Potency does the source give for `CCCCCCCCCCCCCCCC(=O)NCCO` here?
Its Potency is “inactive”.

Which Potency does the source give for `COCCOC(=O)C1=C(C)NC(C)=C(C(=O)OC/C=C/c2ccccc2)C1c1cccc([N+](=O)[O-])c1` (stereo unspecified) here?
Its Potency is 5.17 µM (active).

With `CC(=O)OCC(=O)[C@@]1(O)CC[C@H]2[C@@H]3CCC4=CC(=O)CC[C@]4(C)[C@H]3C(=O)C[C@@]21C` as the molecule, how does the Potency read?
The Potency was “inactive”.

For `CN(C)CCCN1c2ccccc2CCc2ccccc21`, which Potency is on record?
The Potency was “inactive”.

With `NC(N)=NCCC[C@H](N)C(=O)O` as the molecule, how does the Potency read?
The Potency was “inactive”.

With `CC[C@H]1CN2CCc3cc(OC)c(OC)cc3[C@@H]2C[C@@H]1C[C@H]1NCCc2cc(OC)c(OC)cc21` as the molecule, how does the Potency read?
The Potency was “inactive”.

For `C#CCN(C)Cc1ccccc1`, which Potency is on record?
The Potency was “inactive”.

Which Potency does the source give for `NC1CCN(c2cccc(Cl)n2)CC1` here?
Its Potency is “inactive”.

For `CC1=C(CC(=O)O)c2cc(F)ccc2/C1=C\c1ccc(S(C)=O)cc1` (stereo unspecified), which Potency is on record?
Its Potency is “inactive”.

Which Potency does the source give for `Cc1cc(N)c2ccccc2[n+]1CCCCCCCCCC[n+]1c(C)cc(N)c2ccccc21` here?
Its Potency is “inactive”.

With `CN1CCN(C2Cc3ccccc3Sc3ccc(Cl)cc32)CC1` (stereo unspecified) as the molecule, how does the Potency read?
The Potency was “inactive”.

With `CC(CN(C)C)CN1c2ccccc2CCc2ccccc21` (stereo unspecified) as the molecule, how does the Potency read?
The Potency was “inactive”.

With `Nc1cc(=O)[nH]c(N)n1` as the molecule, how does the Potency read?
The Potency was “inactive”.

For `CNCCC(Oc1ccc(C(F)(F)F)cc1)c1ccccc1` (stereo unspecified), which Potency is on record?
The Potency was “inactive”.

For `Nc1ncnc2c1ncn2[C@@H]1O[C@H](CO)[C@@H](O)[C@H]1O`, which Potency is on record?
The Potency was “inactive”.

Which Potency does the source give for `N=c1c[n+](N2CCOCC2)[n-]o1` here?
The Potency was “inactive”.

For `CSc1ccc2c(c1)N(CCC1CCCCN1C)c1ccccc1S2` (stereo unspecified), which Potency is on record?
Its Potency is “inactive”.

With `CCN(CC)CCNC(=O)c1cc(Cl)c(N)cc1OC` as the molecule, how does the Potency read?
The Potency was “inactive”.

For `O=C1N=C(O)CN1/N=C/c1ccc(-c2ccc([N+](=O)[O-])cc2)o1`, which Potency is on record?
The Potency was “inactive”.

With `CN(C)CC[C@@H](c1ccc(Cl)cc1)c1ccccn1` as the molecule, how does the Potency read?
The Potency was “inactive”.

For `CNCCCC1c2ccccc2C=Cc2ccccc21`, which Potency is on record?
The Potency was “inactive”.
